Measurements as given in PubChem BioAssay (NCATS).
Results filed as inconclusive are left out. Calls come from the whole dose curve; as a rule, active = well fitted inhibition curve with a large enough effect; inconclusive = small, poorly fitted or top-dose-only effect; inactive = flat fitted curve, though single readings scatter.

Experiment: qHTS for Inhibitors of Plasmodium falciparum (7G8) proliferation (AID 504316);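 note: 0% = DMSO vehicle and -100% = 0.29 µM artemisinin full kill; nearly all actives have a fitted effect of over 65% in size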
Conditions: P. falciparum 7G8 in erythrocytes, SYBR Green DNA, 72 h; series mostly up to 6.7 µM; activity change, negative = inhibition: at the top concentration
In short: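 Erythrocytes infected with P. falciparum line (0.3% parasitemia, 2.5% hematocrit final) incubated with compounds 72 h at 37 °C, 5% CO2; SYBR Green lysis buffer added, fluorescence read next day. Normalized to 0.29 uM artemisinin and DMSO.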

Activity change, negative = inhibition, inactive:
COC(=O)C1=C(C)N(Cc2ccco2)C(=O)N[C@@H]1c1ccco1 2.2%, COc1cccc([C@@H]2Oc3ccc(Br)cc3C(=O)[C@@H]2OC(=O)Nc2cc(OC)c(OC)c(OC)c2)c1 1.88%, CCN1C(=O)[C@@H]2[C@H]3[C@H](O)[C@H](O)CC(=NO[C@@H](C)c4cc(-c5c(C)cc(C)cc5C)no4)[C@@H]3CC[C@H]2C1=O -11.8%, COC/C=C/C1=CC2=CC(=O)C(C)(OC(=O)c3cnc4ccccc4n3)C(=O)C2=CN1C1CCCC1 (stereo not drawn) -1.92%, COC(=O)C1=C(C(=O)OC)[C@@H]2Nc3ccccc3[C@@]23C[C@@H](C(=O)OC)N(C(=O)c2ccc(Br)cc2)C3=N1 -8.47%, CCCCC1=CC2=C(c3ccco3)C(=O)C(C)(OC(=O)c3ccc(OC)cc3)C(=O)C2=CN1CCc1c[nH]c2ccccc12 (stereo not drawn) 2.89%, CCN1C(=O)N(C)[C@@H](c2ccccc2)C(C(=O)OC)=C1C -13%, COC(=O)CCC(=O)OC1(C)C(=O)C2=CN(CCCCO)C(c3ccc(OC)cc3)=CC2=C(Br)C1=O (stereo not drawn) -2.58%, CCN1C(=O)N[C@@H](c2cccs2)C(C(=O)OC)=C1C -0.844%, CCCCC1=CC2=CC(=O)C(C)(OC(=O)CC)C(=O)C2=CN1CCc1c[nH]c2ccccc12 (stereo not drawn) 0.315%, CCN1C(=O)N[C@@H](c2cccc(F)c2)C(C(C)=O)=C1C -2.3%, CC#CCN1c2ccccc2[C@]23C[C@@H](C(=O)OC)N(C(=O)c4ccco4)C2=NC(C(=O)OC)=C(C(=O)OC)[C@H]13 -4.47%, CCCNC(=O)N1C2=NC(C(=O)OC)=C(C(=O)OC)[C@@H]3Nc4ccccc4[C@]23C[C@H]1C(=O)OC 2.27%, CC(=O)C1=C(C)N(Cc2ccccc2)C(=O)N[C@H]1c1ccco1 -5.33%, COC/C=C/C1=CC2=CC(=O)C(C)(OC(=O)c3cnc4ccccc4n3)C(=O)C2=CN1Cc1ccc2c(c1)OCO2 (stereo not drawn) -4.16%, COC(=O)c1ccccc1S(=O)(=O)N1CCc2nc(COc3ccccc3)c3c(c2C1)CO[C@@H](C)C3 -14.7%, CCOC(=O)OC[C@H]1O[C@H](c2ccccc2)C=C[C@H]1OC(=O)OCC -4.89%, O=C(NS(=O)(=O)c1ccc(F)cc1)O[C@@H]1C(=O)c2cc(Br)ccc2O[C@H]1c1ccc2c(c1)OCO2 5.76%, CCOC(=O)[C@@]1([C@@H](NC(=O)OC)c2cccc(F)c2)CCCC1=O 1.73%, CCOC(=O)CN1C(=O)N[C@@H](c2cccc(C(F)(F)F)c2)[C@H](C(=O)OC)[C@H]1C -1.74%, CC=Cc1cc2ccccc2c2c(C(=O)OC)c(C(=O)OC)c(C(=O)OC)n12 -12.3%, CCCCC1=CC2=CC(=O)C(C)(OC(=O)CC)C(=O)C2=CN1c1ccccc1 (stereo not drawn) 0.496%, COC(=O)[C@@]1(C=C2c3ccc(F)cc3[C@@H](OC)[C@@H]2C)[C@@H]2CC=C[C@@H]21 -16.1%, COC(=O)[C@H]1[C@@H](C)N(Cc2ccccc2)C(=O)N[C@H]1c1cccc(C(F)(F)F)c1 0.543%, CCCCc1nc2c(c3c1C[C@H](C)OC3)CN(S(=O)(=O)c1ccc3c(c1)OCCN3C)CC2 -17.4%, COC(=O)[C@H]1[C@H](CCc2ccccc2)NC(=O)N(Cc2ccccc2)[C@@H]1C -0.515%, CCOC(=O)CN1C(=O)N[C@@H](c2ccccc2)[C@@H](C(=O)OC)[C@H]1C 0.661%, COC/C=C/C1=CC2=CC(=O)C(C)(OC(=O)c3cnc4ccccc4n3)C(=O)C2=CN1Cc1ccco1 (stereo not drawn) 0.507%
